Experimental data reported in PubChem BioAssay AID720708 (National Center for Advancing Translational Sciences (NCATS), 2013).
Hit rate of the full screen: of about 360,000 compounds, about 660 (0.18%) were called active. Not shown: some 2% with an inconclusive outcome. Calls come from the whole dose curve; as a rule, active = well fitted inhibition curve with a large enough effect; inconclusive = small, poorly fitted or top-dose-only effect; inactive = no such curve, though single readings can be large or run the other way. What follows is part of a selection rich in actives, with near analogues and random picks from the rest.

Molecular target: Rap guanine nucleotide exchange factor 4 (Homo sapiens) (UniProt Q8WZA2)
Assay: qHTS for Antagonist of cAMP-regulated guanine nucleotide exchange factor 2 (EPAC2): primary screen; note: nearly all actives have a fitted effect of over 45% in size
Conditions: EPAC2 GEF exchange of Rap1B-BODIPY-GDP, fluorescence; series mostly up to 114 µM; activity, negative = inhibition: at the top concentration
Excerpt: In multi-cellular eukaryotic organisms, the effects of cAMP are transduced by two ubiquitously-expressed intracellular cAMP receptors, the classic protein kinase A/cAMP-dependent protein kinase (PKA/cAPK) and the more recently discovered exchange protein directly activated by cAMP/cAMP-regulated guanine nucleotide exchange factor (EPAC/cAMP-GEF). Both PKA and EPAC are ubiquitously expressed in all tissues, and an increase in intracellular cAMP levels will lead to the activation of both PKA and EPAC. Therefore, careful dissections of the individual role and relative contribution of EPAC and PKA within the overall cAMP signaling in various model systems are critical for further elucidating the mechanism of cAMP signaling. To date no EPAC-specific antagonists and agonist, as well as isoform-specific agonists have been reported, and developing EPAC-specific pharmacological probes to determine the physiological functions that EPAC play in the overall cAMP-mediated signaling remains a major challenge within the research field. Furthermore, identified regulators of EPAC may lead to new mechanism-based therapeutic strategies specifically targeting the EPAC / cAMP-signaling components as EPAC has been implicated to play important roles in major human pathological conditions such as diabetes, heart disease, and cancer.
This qHTS will be used to screen the Molecular Libraries Small Molecule Repository (MLSMR) as a concentration-titration series using the NCGC unique quantitative screening (qHTS) platform to find inhibitors for EPAC2. In addition, this assay will also be used as a counterscreen for the EPAC1 qHTS. This fluorescent based assay is developed and validated for EPAC2 that measures exchange using EPAC effector Rap1 complex with BODIPY-GDP, a GDP analog with a tethered fluorophores. Inhibitors are identified by monitoring the change in fluorescence signal as the exchanged free BODIPY-GDP has a reduced fluorescence compared to Rap1-bound BODIPY-GDP. Decrease in signal (inhibition) is the desired outcome for the EPAC2 antagonist while no activity in this assay is desired for the EPAC1 antagonist counterscreen.
NIH Chemical Genomics Center [NCGC]
NIH Molecular Libraries Probe Centers Network [MLPCN]
Assay Submitter (PI): Xiaodong Cheng, The University of Texas, Medical Branch
Briefly, three uL of reagents (100 nM EPAC2, 250 nM RAP1B-BODIPY-GDP, 50 uM GDP) were dispensed into a 1536-well Greiner black solid-bottom medium binding assay plate. Controls and test compounds (23 nL) were transferred to the plate via a Kalypsys pin tool equipped with a 1536-pin array. The plates were centrifuged at 1,000 rpm for 15 seconds followed by 5 minute incubation at room temperature. The assay plates were read at 5 minute intervals for 30 minutes in the ViewLux plate reader using 480nm excitation and 540nm emission filters. The results were normalized to the agonist positive control ATA and DMSO.
% is set by controls: 0 for no effect and ±100 for the full control effect; potency is the fitted concentration of half-maximal effect.

Sequence of Rap guanine nucleotide exchange factor 4 (Homo sapiens) (Q8WZA2 whole entry, looked up): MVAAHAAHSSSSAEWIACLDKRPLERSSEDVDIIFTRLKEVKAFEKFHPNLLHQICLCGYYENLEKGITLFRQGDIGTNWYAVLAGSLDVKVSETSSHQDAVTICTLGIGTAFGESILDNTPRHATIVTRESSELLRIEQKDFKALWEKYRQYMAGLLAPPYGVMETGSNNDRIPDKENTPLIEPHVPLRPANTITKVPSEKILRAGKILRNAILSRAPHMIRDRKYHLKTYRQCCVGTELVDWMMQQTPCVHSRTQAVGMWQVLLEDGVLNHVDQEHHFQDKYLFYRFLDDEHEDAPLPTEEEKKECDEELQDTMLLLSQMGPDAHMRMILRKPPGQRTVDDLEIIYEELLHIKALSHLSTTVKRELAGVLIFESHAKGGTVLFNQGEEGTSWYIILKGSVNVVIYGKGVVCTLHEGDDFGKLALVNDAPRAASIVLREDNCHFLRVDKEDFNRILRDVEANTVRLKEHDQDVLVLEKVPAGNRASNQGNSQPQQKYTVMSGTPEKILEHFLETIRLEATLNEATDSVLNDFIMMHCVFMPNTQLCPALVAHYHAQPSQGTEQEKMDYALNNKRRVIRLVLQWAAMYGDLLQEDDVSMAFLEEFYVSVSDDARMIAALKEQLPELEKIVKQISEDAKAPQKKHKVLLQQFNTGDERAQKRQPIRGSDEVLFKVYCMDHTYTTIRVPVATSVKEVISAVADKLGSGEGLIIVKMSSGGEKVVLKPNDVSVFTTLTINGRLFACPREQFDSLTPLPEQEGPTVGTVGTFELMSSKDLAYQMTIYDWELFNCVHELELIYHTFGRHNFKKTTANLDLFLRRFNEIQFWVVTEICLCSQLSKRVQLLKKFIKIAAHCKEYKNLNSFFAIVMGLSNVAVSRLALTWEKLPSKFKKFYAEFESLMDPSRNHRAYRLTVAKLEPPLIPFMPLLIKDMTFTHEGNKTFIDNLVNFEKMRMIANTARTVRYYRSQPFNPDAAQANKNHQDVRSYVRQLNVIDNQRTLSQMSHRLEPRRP

Row | SMILES | activity, negative = inhibition | Potency
1 | COCOCCn1cc(CN2CCS(=O)(=O)N(Cc3ccc(-c4cccc(N(C)C)c4)cc3)C(CC(C)C)C2=O)nn1 (stereo unspecified) | -4.15% (inactive) | –
2 | Cc1cc(NC(=O)Cn2nc(C(F)(F)F)c3c2CCCC3)no1 | 12.3% (inactive) | –
3 | CC1CCCN(C(C(=O)Nc2ccc(C(C)C)cc2)c2ccc3c(c2)OCO3)C1 (stereo unspecified) | 11.7% (inactive) | –
4 | Cc1cc(NC(=O)CN2CCC(O)(c3cccc(F)c3)CC2)no1 | -3.78% (inactive) | –
5 | CCN1CCN(C(=O)c2cc3cc4ccc(OC)cc4nc3s2)CC1 | -2.76% (inactive) | –
6 | CC(C)N(C(=O)Cn1cc(S(=O)(=O)CC(=O)N2CCOCC2)c2ccccc21)C(C)C | 1.79% (inactive) | –
7 | COc1ccc(/C=C2\SC(=N)N(c3ccc(F)cc3)C2=O)cc1 | 0.0047% (inactive) | –
8 | COC(=O)c1sccc1NC(=O)c1ccc(Cl)cc1 | 5.53% (inactive) | –
9 | O=C(O)c1ccccc1N=N/C(=N/Nc1cc(S(=O)(=O)O)ccc1O)c1ccccc1 | – | 50.1 µM (active)
10 | COc1cc(C(=O)NC2CCN(C)CC2)ccc1Nc1ncc2c(n1)N(C1CCC(O)CC1)CCC(=O)N2C (stereo unspecified) | 5.33% (inactive) | –
11 | COc1ccc(CNC(=O)C(=O)NCC2OCCN2C(=O)c2ccc(OC)cc2)cc1 (stereo unspecified) | -3.12% (inactive) | –
12 | O=C(c1cc(S(=O)(=O)N2CCOCC2)ccc1Cl)N1CCOCC1 | 2.76% (inactive) | –
13 | CC(C)OC(=O)c1sc2nc3c(cc2c1N)C(=O)CCC3 | 7.66% (inactive) | –
14 | N#CC(C(N)=O)=C1CCC2(CC1)OCCCCO2 | -0.483% (inactive) | –
15 | COc1ccc(OCCCC(=O)Nc2cccc(S(=O)(=O)N3CCCCCC3)c2)cc1 | -11.7% (inactive) | –
16 | CC(C)C[C@H]1CN([C@@H](CC(C)C)CN2CCC[C@@H]2CN2C(=O)C(=O)NC[C@@H]2Cc2ccccc2)C(=O)C(=O)N1CCc1ccccc1 | -25.2% (inactive) | –

Row | SMILES | activity, negative = inhibition | Potency
17 | C#CCOCCOCCOCCNc1nc(N2CCN(C(=O)CCCCCCCCCCNC(=O)[C@H]([C@@H](C)CC)n3cc(CCCCN=C(N)N)nn3)CC2)nc(N2CCN(C(=O)CCCCCCCCCCNC(=O)[C@H](CO)n3cc(CCCSC)nn3)CC2)n1 | – | 50.1 µM (active)
18 | CCCCCNC(=O)C(c1ccc(OC)cc1)n1c(=O)c(-c2ccccc2)nc2ccccc21 (stereo unspecified) | -4.54% (inactive) | –
19 | CCc1nn(CCCC(=O)Nc2ccc(C)c(C)c2)c(=O)c2cc3occc3n12 | -2.6% (inactive) | –
20 | CCOC(=O)[C@]12CCCC=C1N(CCC1=CCCCC1)C(=O)[C@H](CC(=O)NCCCCc1ccccc1)C2 | -10.5% (inactive) | –
21 | O=C(O)CCCN1C(=O)C2C3c4ccccc4C(c4ccccc43)[C@@H]2C1=O (stereo partly specified) | 6.33% (inactive) | –
22 | COCCn1nnnc1CN1CCC(NC(=O)Nc2cccc(OC)c2)CC1 | 1.59% (inactive) | –
23 | CCC(=O)NC(Nc1cc(C)ccn1)(C(F)(F)F)C(F)(F)F | -5.15% (inactive) | –
24 | CC1(C(=O)Nc2ccc3c(c2)OCCO3)CN(S(C)(=O)=O)CC(=O)N1Cc1cccc(F)c1 (stereo unspecified) | -11.3% (inactive) | –
25 | CCN1CCCC1CNC(=O)c1ccc2c(c1)NC(=O)/C(=C\c1ccccc1F)S2 (stereo unspecified) | 11.4% (inactive) | –
26 | O=C(Nc1cc(S(=O)(=O)N2CCOCC2)ccc1Cl)c1cc(=O)c2ccccc2o1 | -0.0117% (inactive) | –
27 | CC1CCCC(NC(=O)CN2CCN(Cc3ccc(Cl)cc3)C2=O)C1C (stereo unspecified) | -0.841% (inactive) | –
28 | N#CCOc1ccc(C2=NO[C@@H]3[C@@H]4C[C@@H]([C@H]5C(=O)N(c6ccc7c(c6)OCO7)C(=O)[C@@H]45)[C@H]23)cc1 | -9.46% (inactive) | –
29 | CCOC(=O)[C@]12CCCC=C1N(CCC1=CCCCC1)C(=O)[C@H](CC(=O)N1CCN(C(=O)c3ccco3)CC1)C2 | -0.87% (inactive) | –
30 | COC(=O)c1ccc2nc(-c3cccc(Br)c3)c(Cc3ccc(OC)cc3C)n2c1 | -6.84% (inactive) | –
31 | CN(CC1CCCO1)S(=O)(=O)c1ccc(C(=O)Nc2ccc([N+](=O)[O-])cc2)cc1 (stereo unspecified) | -8.12% (inactive) | –
